The structures appear in SMILES notation. Active and inactive are the calls of the source. Rule for the calls: active = hit-call score of the fitted dose curve at least 0.9, where 1 is the maximum; inactive = score below 0.9.

Read-out in this test: Cytochrome P450 (CYP1A2), CYP1A2 (gene 1544)
As to the kind of experiment: LTEA_HepaRG_CYP1A2: Life Technologies and Expression Analysis (LTEA) Assay for Cytochrome P450 (CYP1A2) using HepaRG (AID 2283479).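 For AC50: TaqMan qRT-PCR transcript level normalized to ACTB GAPDH and POLR2A.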 The note with it: mRNA level, 48 h; actives raise or lower the signal. Here is the method: LTEA_HepaRG is a cell based, multiplexed-readout assay that uses HepaRG, a human liver cell line, with measurements taken at 48 hours after chemical dosing on a 96-well plate.LTEA_HepaRG_CYP1A2 is one of 102 assay component(s) measured in the LTEA HepaRG cell culture assay. It is a marker of NR mediated metabolism.Data from the assay component LTEA_HepaRG_CYP1A2 was analyzed into 1 endpoint. This assay endpoint, LTEA_HepaRG_CYP1A2, was analyzed with bidirectional fitting relative to DMSO as the negative control and baseline of activity. Using a type of inducible reporter, measures of mRNA induction for gain or loss-of-signal activity can be used to understand regulation of transcription factor activity. To generalize the intended target to other relatable targets, this assay endpoint is annotated to the cyp intended target family, where the subfamily is xenobiotic metabolism.
A total of 1060 chemcials from the ToxCast library were tested in eight-point concentration-response experiments. Cell culture and cytotoxicity assays were conducted at Thermo Fisher Scientific's Custom Services facility (Madison, WI). A single lot of human HepaRG cells (Thermo Fisher Scientific, Frederick, MD) was used for the cell culture experiments. 96-well format collagen type I coated plates of human HepaRG cells were prepared using established methods. Briefly, cryopreserved HepaRG cells were thawed, plated at a density of approximately 100,000 cells/well in HepaRG Thaw, Plate, and General Purpose media (HPRG770, Thermo Fisher Scientific), and incubated for 48 hours. 0.5% DMSO was selected as vehicle control to balance the requisite need of DMSO in HepaRG cultures to maintain differentiation (for example, baseline metabolism, proportions of hepatocytes vs. cholangiocytes), while enabling further hepatic receptor pathway activation (for example, PXR and CAR) in response to chemical exposure. 48 hours after plating, the culture medium was replaced with HepaRG Serum-Free Incudtion Media. Cells were exposed to each test chemical in duplicate and maintained in CO2 incubators for another 48 hours. Chemical plates were thawed to room temperature and 200x concentrations of treatment groups were prepared. 8-point conentration-reponse curves were made with the highest exposure at 100 uM, followed by half-log dilutions, all in 0.5% DMSO. Each test plate contained variouse controls, induction positive controls (1mM phenobarbital), cytotoxicity positive controls ([…] aflatoxin B1), vehicle controls (0.5% DMSO), and total lysis controls (0.5% DMSO). Cell morphology images were taken using an Essen IncuCyte FLR automated microscope, with six 96-well plates imaged in about 24 minutes. Images were captured and exported and JPEG files. Spent culture media was transfered to black-well plates for the LDH assay, and remaining media was sorted at -80 C for later use. Cells were treated with RLT buffer and frozen until shipped for gene expression analysis. Total RNA was isolated from the cell suspension in 75 uL of Buffer RLT (Qiagen, Germantown, MD 20874) by Quintiles/Expression Analysis (Durham, NC) using a custom isolation procedure. Total RNA from each plate well was transferred to a preamplification plate. Fluidigm's 96.96 Dynamic ArrayTM (Fluidigm, Amsterdam, the Netherlands) technology was used for gene expression analyses by quantitative reverse transcription polymerase chain reaction (qRT-PCR, performed by Quintiles/Expression Analysis, Durham, NC)89. Standard TaqManTM Assays (Applied Biosystems/ThermoFisher Scientific, Foster City, CA) were used to assess the expression of 93 genes selected based on their selectivity and sensitivity to important hepatic receptors known to be modulated by environmental chemicals; importance in human hepatocyte functionality; and hepatotoxicity. […]
The AC50 is the concentration at which the activity in the assay is half-maximal. Regarding `Oc1ccc(O)cc1`, the AC50 was 50 µM (active).
For the molecule `CC(C)c1cccc(C(C)C)c1NC(=O)NS(=O)(=O)c1cc(C(C)(C)O)co1`, the call was inactive.
In the case of `NC1CCCCC1`, the result was inactive.
Still for that read-out and setting: next, `CC(C)COC(=O)CCCCC(=O)OCC(C)C`: “inactive”.
The same measure, in the same setting: next, `CCN(CC)CCOc1ccc(C(=C(Cl)c2ccccc2)c2ccccc2)cc1`: “inactive”.
As to `COc1ccc(OC(F)(F)F)cc1CN[C@H]1CCCN[C@H]1c1ccccc1`, the AC50 is 15.8 µM (active).
For `CC(=O)O`, the outcome was inactive.
With `CCCCCCC(CCCCCCCCCCC(=O)OCC(COC(C)=O)OC(C)=O)OC(C)=O` (stereo not given), the result was inactive.
The same measure, in the same setting: next, `CCc1cc(C2=C(C(=O)O)N(c3ccccc3C(F)(F)F)S(=O)(=O)c3ccccc32)cc2c1OCO2`: “inactive”.
As to `O=[Si]=O`, the AC50 is 50 µM (active).
The same measure, in the same setting: the figure for `CC(C)OC(=O)C(C)(C)Oc1ccc(C(=O)c2ccc(Cl)cc2)cc1` is 28.1 µM (active).
Turning to `CC(=O)S[C@H](C(=O)N[C@H]1Cc2ccccc2[C@H]2CCC[C@@H](C(=O)O)N2C1=O)C(C)C`, the call was inactive.
Same read-out and setting: the entry for `CCCCCCC(C=O)=Cc1ccccc1` is “inactive”; for `CO[C@@H]1COCC[C@@H]1N[C@@H]1CC[C@@](C(=O)N2CCc3ncc(C(F)(F)F)cc3C2)(C(C)C)C1` it is “inactive”.
In the case of `S=c1[nH]c2ccccc2s1`, the AC50 is 10.7 µM (active).
As for `CN(C)CCCN(C)CCCN(C)C`, the molecule was classed as inactive.
Still for that read-out and setting: next, `CC(=O)CC(c1ccccc1)c1c(O)c2ccccc2oc1=O` (stereo not given): “inactive”.
`CCCCC(CC)CO` (stereo not given): the AC50 is 50 µM (active).
As for `CCCCCCCCCC[N+](C)(C)[O-]`, the result was inactive.
The same measure, in the same setting: next, `CC(=O)OCC(COC(C)=O)OC(C)=O`: “inactive”.
Consider `Cc1c(C)c2c(c(C)c1O)CCC(C)(COc1ccc(CC3SC(=O)NC3=O)cc1)O2` (stereo not given), for which the AC50 is 15.8 µM (active).
On to `O=Cc1ccccc1C=O`, for which the AC50 was 7.32 µM (active).
The same measure, in the same setting: next, `NC(=Nc1ccccc1)Nc1ccccc1`: 50 µM (active); `CC(C)NCC(O)c1ccc(O)c(O)c1` (stereo not given): 0.204 µM (active).
For `COC(=O)CCC(=O)OC`, the call was inactive.
Same read-out and setting: the entry for `C=CCc1ccc(OC)c(OC)c1` is “inactive”.
The same measure, in the same setting: next, `O=C1CCCCC1`: “inactive”.
Consider `CCCCC(CC)COP(=O)(OCC(CC)CCCC)OCC(CC)CCCC` (stereo not given), for which the AC50 is 24.6 µM (active).
Still for that read-out and setting: the figure for `CC1=C(C)S(=O)(=O)CCS1(=O)=O` is 9.92 µM (active); for `O=C(Oc1ccccc1)c1cccc(C(=O)Oc2ccccc2)c1` it is 52.2 µM (active); for `Cc1ccc(C(C)(C)C)c(O)c1` it is 25.6 µM (active).
On to `NCCOCCOCCN`, for which the molecule was classed as inactive.
Same read-out and setting: next, `CCCCCCCCCCCCCCCCO`: “inactive”; `OCC(CO)n1cnc(-c2ccc(F)cc2)c1-c1ccnc(Oc2ccccc2)n1`: “inactive”.
With `CCCCOC(=O)CCCCC(=O)OCCCC`, the AC50 is 50 µM (active).
With `CCCCc1nc2cccnc2n1Cc1ccc(-c2ccccc2-c2nnn[nH]2)cc1`, the result was inactive.
Same read-out and setting: next, `Cc1cn([C@H]2C=C[C@@H](CO)O2)c(=O)[nH]c1=O`: “inactive”.
Turning to `Nc1nc(Cl)nc2c1ncn2[C@H]1C[C@H](O)[C@@H](CO)O1`, the AC50 was 0.715 µM (active).
Still for that read-out and setting: next, `N[C@@H](Cc1c[nH]c2ccccc12)C(=O)O`: 14.4 µM (active); `O=C(O)c1[nH]n(-c2ccc(S(=O)(=O)O)cc2)c(=O)c1N=Nc1ccc(S(=O)(=O)O)cc1`: 14.8 µM (active).

Values taken from PubChem BioAssay (EPA / NIEHS).
